Results filed as inconclusive are left out. Calls of active or inactive are those of the source. Calls follow the shape of the dose curve; as a rule, active = well fitted curve in the direction sought with a large enough effect; inconclusive = small, poorly fitted or top-dose-only effect, or another doubt; inactive = no such curve, though single readings can be large; an effect the other way counts as inactive or inconclusive.
Tests used:
[1] = Cell Viability - LYMP2-009 (AID 968); also: series mostly up to about 92 µM; nearly all actives have a fitted effect of over 55% in size
[2] = Cell Viability - LYMP2-011 (AID 969); also: nearly all actives have a fitted effect of over 60% in size
Method in brief: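 Cytotoxicity qHTS with ATP content as read-out: lymphoblastoid cells (2500/well) exposed to compound for 24 h at 37 C, then luciferase luminescence measured. Concentration-response data fitted with the standard Hill equation to give AC50.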

[3] = Cell Viability - LYMP2-013 (AID 970); also: series mostly up to about 92 µM; nearly all actives have a fitted effect of over 55% in size
Method in brief: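 qHTS cytotoxicity: ATP-dependent luminescence (CellTiter-Glo, 30 min room temperature) read after 24 h compound exposure at 37 C of 2500 LYMP2-013 lymphoblastoid cells per well. Concentration-response fitted with Hill equation to give AC50.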

[4] = Cell Viability - LYMP2-015 (AID 971); also: nearly all actives have a fitted effect of over 55% in size
Method in brief: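 Cytotoxicity readout: decrease in intracellular ATP (CellTiter-Glo luminescence) in 2500 LYMP2-015 lymphoblastoid cells/well after 24 h compound exposure at 37 C. Concentration-response data fitted with the standard Hill equation to give AC50.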

[5] = Cell Viability - LYMP2-017 (AID 972); also: series mostly up to about 92 µM; nearly all actives have a fitted effect of over 55% in size
Method in brief: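 CellTiter-Glo luminescence (cellular ATP, 30 min RT) measured cytotoxicity after 24 hr compound treatment at 37 C. Cells were a human lymphoblastoid line, LYMP2-017, plated at 2500/well and incubated 5 hr first; concentration-response fitted with Hill equation for AC50.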

[6] = Cell Viability - LYMP2-019 (AID 973); also: nearly all actives have a fitted effect of over 55% in size
Method in brief: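 AC50 values come from Hill-equation fits of luminescent intracellular ATP (CellTiter-Glo, 30 min, room temperature) following 24 h compound exposure at 37 C. Cells: LYMP2-019 lymphoblastoid line, 2500 per well, in complete culture medium.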

[7] = Cell Viability - LYMP2-021 (AID 974); also: nearly all actives have a fitted effect of over 55% in size
Method in brief: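 AC50 values come from Hill-equation fits to CellTiter-Glo luminescence (ATP content), read after 24 hour compound exposure at 37 C of 2500 LYMP2-021 lymphoblastoid cells/well; tetraoctylammonium bromide as positive control.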

[8] = Cell Viability - LYMP2-023 (AID 975)
Method in brief: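 Intracellular ATP, read by CellTiter-Glo luminescence, reports viability after 24 hr compound exposure at 37 C. 2500 lymphoblastoid cells/well (LYMP2-023) seeded 5 hr beforehand; Hill fits give AC50; positive control tetraoctylammonium bromide.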

[9] = Cell Viability - LYMP2-025 (AID 976); also: series mostly up to about 92 µM
Method in brief: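 Cytotoxicity read as loss of intracellular ATP (luciferase luminescence) after 24 h compound treatment at 37 C. Uses LYMP2-025 lymphoblastoid cells in 1536-well format; Hill-equation modelling gives AC50; tetraoctylammonium bromide as positive control.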

[10] = Cell Viability - LYMP2-005 (AID 967); also: series mostly up to about 92 µM
Method in brief: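 CellTiter-Glo luminescence (cellular ATP) read-out; LYMP2-005 lymphoblastoid cells, 2500/well, 5 h pre-incubation, then 24 h compound exposure at 37 C in complete medium. Tetraoctylammonium bromide positive control; AC50 by standard Hill fit.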

Measured: outcome

Nc1ccccc1C(=O)O
not listed: [10]
inactive: all other assays above

CC(C)c1cccc(C(C)C)c1O
not listed: [9]
inactive: all other assays above

Clc1ccc(C(c2ccc(Cl)cc2)C(Cl)(Cl)Cl)cc1
inactive: all assays above

COP(=S)(OC)Oc1ccc(SC)c(C)c1
inactive: all assays above

O=C(O)CCCc1ccc(N(CCCl)CCCl)cc1
inactive: [6] | [8] | [9]

CN1C[C@H](C(=O)N[C@]2(C)O[C@@]3(O)[C@@H]4CCCN4C(=O)[C@H](Cc4ccccc4)N3C2=O)C=C2c3cccc4[nH]cc(c34)C[C@H]21
not listed: [4] | [6] | [10]
inactive: all other assays above

Nc1ccccc1
inactive: all assays above

O=P1(N(CCCl)CCCl)NCCCO1 (stereo not given)
inactive: all assays above

NCCc1ccc(O)cc1
inactive: all assays above

COc1cc(OC)c(OC)cc1C=O
inactive: all assays above

COC(=O)C(c1ccccc1)C1CCCCN1 (stereo not given)
not listed: [4]
inactive: all other assays above

CCC(C)(C)c1ccc(O)cc1
inactive: all assays above

CCCC(C)(COC(N)=O)COC(N)=O
inactive: all assays above

C[C@]12CCC(=O)C=C1CC[C@@H]1[C@@H]2CC[C@@]2(C)[C@H]1CC[C@]2(C)O
inactive: all assays above

C[C@]12CCC(=O)C=C1CC[C@@H]1[C@@H]2CC[C@]2(C)C(=O)CC[C@@H]12
inactive: all assays above

C[C@]1(O)CC[C@H]2[C@@H]3CCC4=CC(=O)CC[C@]4(C)[C@@]3(F)[C@@H](O)C[C@@]21C
inactive: all assays above

Oc1ccc(Cl)cc1
not listed: [10]
inactive: all other assays above

CCOC(=O)CC(SP(=S)(OC)OC)C(=O)OCC (stereo not given)
not listed: [10]
inactive: all other assays above

CC(C)NC(C)C
inactive: all assays above

From PubChem BioAssay (NCATS)
